# Bioassay records deposited in PubChem BioAssay by several laboratories.
# BJeLR viability = BJeLR cell viability loss. BJeLR (HRASV12) viability, CellTiter-Glo ATP luminescence, 48 h. inhibition, % (concentration not given with the values). actives 0.17% (n = 300,000). AID 1554; in the data active = inhibition above about 50%; inconclusive = no clear call, values can overlap the other calls
# Anthrax LF inh2 = inhibitors of Bacillus anthracis lethal factor protease; multiplex microsphere protease cleavage assay, LF; actives 0.12% (n = 360,000); P15917; inhibition, % at 10 µM; AID 588501
# Target sequence (P15917 whole entry, looked up): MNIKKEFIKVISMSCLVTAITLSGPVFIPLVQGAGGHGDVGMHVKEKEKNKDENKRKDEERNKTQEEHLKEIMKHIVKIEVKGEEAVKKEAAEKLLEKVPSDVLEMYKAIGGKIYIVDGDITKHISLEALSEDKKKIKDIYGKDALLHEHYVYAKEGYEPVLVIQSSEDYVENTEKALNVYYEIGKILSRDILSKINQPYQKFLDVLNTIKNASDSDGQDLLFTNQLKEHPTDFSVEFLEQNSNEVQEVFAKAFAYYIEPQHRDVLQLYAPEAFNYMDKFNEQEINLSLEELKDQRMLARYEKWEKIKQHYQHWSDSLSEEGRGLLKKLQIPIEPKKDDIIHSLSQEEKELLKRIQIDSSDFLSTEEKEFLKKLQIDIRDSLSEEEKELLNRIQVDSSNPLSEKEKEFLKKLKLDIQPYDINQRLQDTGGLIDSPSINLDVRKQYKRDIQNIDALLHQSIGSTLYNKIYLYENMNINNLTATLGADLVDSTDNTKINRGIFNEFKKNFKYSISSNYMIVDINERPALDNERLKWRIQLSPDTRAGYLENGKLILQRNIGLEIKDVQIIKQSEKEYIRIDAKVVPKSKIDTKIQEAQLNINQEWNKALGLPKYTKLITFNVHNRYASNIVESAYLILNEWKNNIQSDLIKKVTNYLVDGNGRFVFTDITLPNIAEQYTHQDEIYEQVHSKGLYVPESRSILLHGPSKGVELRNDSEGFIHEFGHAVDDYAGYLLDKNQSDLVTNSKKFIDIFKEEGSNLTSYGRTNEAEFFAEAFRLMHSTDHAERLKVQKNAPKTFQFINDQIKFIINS
# BH1578 lux ind = induces V. cholerae light production without autoinducers; activation, % at 18.7 µM; actives 0.16% (n = 350,000); V. cholerae BH1578 lux reporter, luminescence, 6 h; in the data active = activation mostly above about 9.7%, no sharp cut-off; inconclusive = no clear call, values can overlap the other calls; inactive = mostly below about 3.7%
# BoNT-F LC inh = BoNT F light chain protease inhibition; inhibition, % at 10 µM; Multiplex microsphere protease cleavage assay, flow cytometry; actives 0.22% (n = 360,000); in the data active = inhibition above about 35%, passing the limit was not always enough; inconclusive = no clear call, values can overlap the other calls
# Autofluor counter = flagged as autofluorescent in microsphere protease counterscreen. compound autofluorescence counterscreen, microsphere flow cytometry; active compounds read high. fluorescence intensity (concentration not given with the values). actives 3.1% (n = 360,000); in the data active = fluorescence intensity above about 16000; inconclusive = no clear call, values can overlap the other calls
# BoNT-A LC inh2 = blocks Botulinum neurotoxin A light chain protease; actives 0.17% (n = 360,000); inhibition, % at 10 µM; AID 588499; multiplex microsphere protease substrate cleavage, flow cytometry
# A number is an active result; . = inactive; ? = inconclusive; / = no result shown. Most compounds without a hit are left out; they make up all but 3.7% or so of the library. Rule as the data show it, unless noted: active = inhibition above about 30%; inconclusive = no clear call, values can overlap the other calls; inactive = below that.
SMILES,BJeLR viability,Anthrax LF inh2,BH1578 lux ind,BoNT-F LC inh,Autofluor counter,BoNT-A LC inh2
CCN(CC)S(=O)(=O)c1ccc(C(=O)/C=C/c2ccc(-c3ccc([N+](=O)[O-])cc3)o2)cc1,.,48,.,.,.,79
CON=C1CCN(c2ncc(C(F)(F)F)cc2Cl)CC1,.,.,.,.,19907,?
Cc1c(Cc2c(C)n(C)n(-c3ccccc3)c2=O)c(=O)n(-c2ccccc2)n1C,.,.,.,.,.,.
CC1=C(C(=O)OCC2CCCO2)C(c2cccc(C(F)(F)F)c2)C2=C(CC(c3ccco3)CC2=O)N1 (configuration not stated),.,.,.,.,21820,.
Cc1c(C)c2ccc(OCC(=O)NCCc3c[nH]c4ccccc34)cc2oc1=O,/,.,.,.,.,.
Cc1ccc([N+](=O)[O-])cc1NC(=O)CCCOc1ccccc1,.,.,.,.,16846,.
O=C(c1ccc(Cl)cc1)c1cnc(-c2ccccc2)s1,/,/,.,/,/,/
CCCCNC(=O)C1(C)CCCCN1C(=O)c1oc2ccccc2c1C (configuration not stated),/,.,.,.,.,.
c1ccc(-n2ncc3c(NCCCN4CCOCC4)ncnc32)cc1,.,.,.,.,18090,.
O=[N+]([O-])c1ccc(C=NN2CCCCCC2)cc1,/,.,.,.,.,.
CCOC(=O)C(=CNc1cc(C)nn1-c1ccccc1)C(=O)OCC,.,.,.,.,21382,?
Cc1ccc2c(c1)c1c3n2CCN(CC#N)C3CCC1 (configuration not stated),.,.,.,?,.,.
Cc1cc(/C=C(\C#N)C(=O)Nc2ccccc2)c(C)n1-c1ccc2c(c1)OCO2,.,.,.,.,20884,.
Cc1ccc(OCC(=O)N2CCCCC2)c(Br)c1,.,.,.,.,17161,.
CCC(C)(C)C(=O)O[C@H]1C[C@@H](C)C=C2C=C[C@H](C)[C@H](CC[C@@H]3C[C@@H](O)CC(=O)O3)[C@H]21,.,.,.,.,.,.
O=C(CN1CCC(c2nc3ccccc3[nH]2)CC1)Nc1ccc2c(c1)OCO2,/,.,.,.,21412,.
CC(NC(=O)c1cccc(Cn2cc([N+](=O)[O-])cn2)c1)c1ccc(C(C)(C)C)cc1 (configuration not stated),.,.,.,.,19892,.
CC[C@@]1(C(=O)OC)N[C@H](CN(C)S(=O)(=O)c2ccc(OC)cc2)[C@@H]2C(=O)N(C)C(=O)[C@@H]21,/,.,.,.,.,.
COc1ccc(-c2nnc(SCC(=O)N3CCC(Cc4ccccc4)CC3)o2)cc1OC,.,.,.,.,22436,.
Cc1ccc(S(=O)(=O)N2CCN(C(=O)CN3CCc4ccccc4C3)CC2)cc1,.,.,.,.,21614,.
Cc1cccn2cc(-c3ccc(F)cc3)nc12,.,.,.,.,23835,.
CC(C)C(NCc1c(Cl)cccc1Cl)C(=O)O (configuration not stated),.,.,.,.,21266,.
CC[C@@H](NC(=O)[C@@H](Cc1ccccc1)NC(=O)CC[C@H]1O[C@@H](n2ccc(=O)[nH]c2=O)[C@H](O)[C@@H]1O)c1ccccc1,/,.,/,.,.,.
O=C(NCc1ccc(Cl)cc1)C1=Cc2cc(Cl)ccc2OC1,.,.,.,.,21246,.
Cc1ccc(CN2CCNC(=O)C2CC(=O)O)cc1 (configuration not stated),.,.,.,.,.,.
SMILES,BJeLR viability,Anthrax LF inh2,BH1578 lux ind,BoNT-F LC inh,Autofluor counter,BoNT-A LC inh2
O=C(C1CSC2(c3ccc(F)cc3)CCC(=O)N12)N1CCCCCC1 (configuration not stated),.,.,.,.,20230,.
CN(C)S(=O)(=O)c1ccc(S(=O)(=O)N(CC(=O)Nc2ccccc2)Cc2ccco2)cc1,.,.,.,.,.,.
CCc1ccc(CNCCc2ccccc2F)cc1,.,.,.,.,.,.
O=C(CCc1nc(-c2ccccc2)no1)NC1CCCCC1,.,.,.,.,21669,.
CCNc1nc(CC)nc2c1oc1ccccc12,.,.,.,.,21864,.
Cc1ccc(C2C(=O)N(C3CCC(C)CC3)CC(=O)N2C2CCCC2)cc1 (configuration not stated),.,.,.,.,23411,.
COC(=O)[C@@H](Cc1ccccc1)NC(=O)/C=C/[C@H]1O[C@@H](n2cnc3c(NC(=O)c4ccccc4)ncnc32)[C@H](O)[C@@H]1O,/,.,/,.,.,.
O=C(COC(=O)/C=C/c1cccc(F)c1)NCc1ccc2c(c1)OCO2,/,.,.,.,.,.
CCCOc1cccc(CN2CCCCC2c2cccnc2)c1 (configuration not stated),.,.,.,.,.,.
